Experimental data from the supplement of paper PMC8371130.
Where a name gives a salt, the structure may show the parent alone.

Test system: HL-1
Assay: relative cell viability (CellTiter-Glo) vs DMSO control (% of DMSO control); higher = more viable cells
Method in brief: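 Compounds at 40, 200, 1000 or 5000 nM in 0.01% DMSO were added to HL-1 mouse atrial cardiomyocytes plated at 1000 cells per well in 384-well plates. The next day, cells were exposed to 1% O2 for 48 h and then reoxygenated for 24 h, or left in normoxia for the same time. Viability was read with CellTiter-Glo luminescence and normalised to vehicle-treated controls.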

[1] = oxygen condition: hypoxia 48 h (1% O2) + reoxygenation 24 h, 40 nM
[2] = oxygen condition: hypoxia 48 h (1% O2) + reoxygenation 24 h, 200 nM
[3] = oxygen condition: hypoxia 48 h (1% O2) + reoxygenation 24 h, 1000 nM
[4] = oxygen condition: hypoxia 48 h (1% O2) + reoxygenation 24 h, 5000 nM
[5] = oxygen condition: normoxia 72 h, 40 nM
[6] = oxygen condition: normoxia 72 h, 200 nM
[7] = oxygen condition: normoxia 72 h, 1000 nM
[8] = oxygen condition: normoxia 72 h, 5000 nM

Structure (SMILES)	relative cell viability [1]	relative cell viability [2]	relative cell viability [3]	relative cell viability [4]	relative cell viability [5]	relative cell viability [6]	relative cell viability [7]	relative cell viability [8]
NCC(=O)CCC(=O)O [5-Aminolevulinic acid hydrochloride]	101	104	105	110	99.8	102	100	113
CN(CCOc1ccc(CC2SC(=O)NC2=O)cc1)c1ccccn1 (configuration not stated) [Rosiglitazone HCl]	107	93.8	101	109	100	93.8	104	107
CC(=O)/N=c1/sc(S(N)(=O)=O)nn1C [Methazolamide]	100	109	108	109	110	105	99.7	108
C=CC[C@@H]1/C=C(\C)C[C@H](C)C[C@H](OC)[C@H]2O[C@@](O)(C(=O)C(=O)N3CCCC[C@H]3C(=O)O[C@H](/C(C)=C/[C@@H]3CC[C@@H](O)[C@H](OC)C3)[C@H](C)[C@@H](O)CC1=O)[C@H](C)C[C@@H]2OC	102	105	102	101	109	106	106	105
CN1CCN(C2=Nc3ccccc3Oc3ccc(Cl)cc32)CC1 [Loxapine Succinate]	100	103	105	116	103	111	102	125
O=C(O)c1cccnc1 [Niacin]	107	107	98	109	110	111	106	93.9
Cc1c(O)c(=O)ccn1C [Deferiprone]	108	102	102	112	100	102	107	111
O=C(O)C(=O)O.[NH-][C@@H]1CCCC[C@H]1[NH-].[Pt+2] [Oxaliplatin]	99.8	102	109	114	97.4	107	105	122
COc1c2ccoc2cc2oc(=O)ccc12 [Bergapten]	101	104	107	109	99.2	96.6	109	103
NS(=O)(=O)c1cc2c(cc1Cl)N=C(CSCc1ccccc1)NS2(=O)=O [Benzthiazide]	103	99.8	99.3	107	99.7	93.8	100	105
Nc1nc2n[nH]nc2c(=O)[nH]1 [Azaguanine-8]	92	105	102	111	103	102	98.7	104
C=CC(=O)Nc1cc(Nc2nccc(-c3cn(C)c4ccccc34)n2)c(OC)cc1N(C)CCN(C)C	97.1	94.4	91.5	104	95.5	93.1	89.4	108
CCOC(=O)C1=C(C)NC(C)=C(C(=O)OC)C1c1cccc(Cl)c1Cl (configuration not stated) [Felodipine]	101	105	88.9	98.7	99.1	101	98	101
NC(N)=Nc1nc(CSCC/C(N)=N/S(N)(=O)=O)cs1 [Famotidine]	103	101	114	120	107	101	97.9	108
Cc1cc(C#N)cc(C)c1Oc1nc(Nc2ccc(C#N)cc2)nc(N)c1Br [Etravirine]	106	103	109	111	108	111	115	110
COc1ccc2c(c1)C(=O)N(CCc1ccc(S(=O)(=O)NC(=O)NC3CCCCC3)cc1)C(=O)C2(C)C [Gliquidone]	97.7	108	102	113	96.6	114	110	116
Nc1nc2[nH]cnc2c(=S)[nH]1 [Thioguanine]	97.1	79.2	65.6	24.5	82.9	75.5	64	22.5
CNC(=C[N+](=O)[O-])NCCSCc1ccc(CN(C)C)o1 [Ranitidine]	82.2	102	97.9	106	90.9	105	106	112
CC(C)CC(N)=O [Isovaleramide]	96.1	91.3	96.4	112	96.3	90.2	87.8	104
CCc1c2c(nc3ccc(OC(=O)N4CCC(N5CCCCC5)CC4)cc13)-c1cc3c(c(=O)n1C2)COC(=O)[C@]3(O)CC [Irinotecan]	99.9	90.1	51.8	28.7	95.2	83.4	64.9	22.8
Cc1onc(-c2ccccc2)c1-c1ccc(S(N)(=O)=O)cc1 [Bextra]	101	97.9	104	107	103	100	95.1	111
COCCCOc1cc(C[C@@H](C[C@H](N)[C@@H](O)C[C@H](C(=O)NCC(C)(C)C(N)=O)C(C)C)C(C)C)ccc1OC [Aliskiren hemifumarate]	94.1	97.2	92.3	107	95.9	102	101	107

Structure (SMILES)	relative cell viability [1]	relative cell viability [2]	relative cell viability [3]	relative cell viability [4]	relative cell viability [5]	relative cell viability [6]	relative cell viability [7]	relative cell viability [8]
CCOc1ccc2nc(S(N)(=O)=O)sc2c1 [Ethoxzolamide]	100	101	96.7	105	102	98.8	102	108
COc1ccc2[nH]c([S+]([O-])Cc3ncc(C)c(OC)c3C)nc2c1 (configuration not stated) [Omeprazole]	101	99.7	107	110	104	103	103	105
CNCCC(Oc1ccc(C(F)(F)F)cc1)c1ccccc1 (configuration not stated) [Fluoxetine  HCl]	103	109	114	110	104	114	106	114
Nc1[nH]cnc2ncnc1-2 [Adenine]	101	97.9	98.1	109	102	95.5	98.6	106
Nc1ccn([C@@H]2O[C@H](CO)[C@@H](O)[C@H]2O)c(=O)n1 [Cytidine]	101	101	105	106	106	107	101	106
CC/C(=C(/CC)c1ccc(O)cc1)c1ccc(O)cc1 [Diethylstilbestrol]	105	106	107	109	108	96.7	108	112
C=CCNC(N)=S [Allylthiourea]	118	102	115	122	106	100	109	124
CS(=O)(=O)c1ccc([C@@H](O)[C@@H](CO)NC(=O)C(Cl)Cl)cc1 [Thiamphenicol]	104	104	109	104	101	96.9	95.9	86.5
Nc1nc2ccc(OC(F)(F)F)cc2s1 [Riluzole]	102	105	108	111	103	104	107	107
CCCCc1nc(Cl)c(CO)n1Cc1ccc(-c2ccccc2-c2nnn[nH]2)cc1 [Losartan potassium]	111	107	114	108	103	108	108	110
CCN(CC)CC(=O)Nc1c(C)cccc1C [Lidocaine]	111	106	104	111	112	108	109	112
NC(=O)N1c2ccccc2CC(=O)c2ccccc21 [Oxcarbazepine]	104	105	116	102	108	127	116	109
Clc1ccc2nsnc2c1NC1=NCCN1 [Tizanidine HCl]	99.5	106	106	108	105	106	98.5	111
[I-].[K+] [Potassium iodide]	103	104	102	108	106	104	106	109
C[C@H](CS)C(=O)N1CCC[C@H]1C(=O)O [Captopril]	108	103	105	109	105	97.2	106	113
CCOc1cc(CC(=O)N[C@@H](CC(C)C)c2ccccc2N2CCCCC2)ccc1C(=O)O [Repaglinide]	84.4	97.2	109	109	67.6	110	114	115
CCCCCCNC(=O)n1cc(F)c(=O)[nH]c1=O [Carmofur]	102	83.8	51.6	18.3	99.2	81.2	44.3	15.1
O=C1[C@H](CC[C@H](O)c2ccc(F)cc2)[C@@H](c2ccc(O)cc2)N1c1ccc(F)cc1 [Ezetimibe]	111	104	108	115	111	112	116	112
CCOC(=O)C1=C(COCCN)NC(C)=C(C(=O)OC)C1c1ccccc1Cl (configuration not stated) [Amlodipine besylate]	88	102	102	105	103	105	106	102
CC(C)OC(=O)C(C)(C)Oc1ccc(C(=O)c2ccc(Cl)cc2)cc1 [Fenofibrate]	103	105	108	110	103	97.9	97.5	112
CCOC(=O)[C@H](CCc1ccccc1)N[C@@H](C)C(=O)N1Cc2cc(OC)c(OC)cc2C[C@H]1C(=O)O [Moexipril HCl]	105	102	107	67.2	100	98.2	90.7	64.1
COC(=O)[C@H](Cc1ccccc1)NC(=O)[C@@H](N)CC(=O)O [Aspartame]	100	98	103	106	96.5	102	100	98.1
